# Most compounds without a hit are left out; they make up all but 1.7% or so of the library.
# p53ts 32C kill – cytotoxicity in p53ts cells at permissive temperature; H1299-p53A138V at 32C, ATP luminescence viability, 24 h; Potency, µM (top dose mostly 46.1 µM), for inactives: at the highest dose activity change, negative = cytotoxicity, most hits filed as cytotoxic; 130,000 compounds, 0.93% hits; AID 924;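 further: 0% = DMSO and -100% = full killing by reference compound; nearly all actives have a fitted effect of over 55% in size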
#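 Cells: H1299 p53ts (A138V), 600/well, pre-incubated 16–30 h at 37C. Cpd up to 46 uM, 24 h, 32C. Readout: ATPlite luminescence, 20 min RT. Normalization: DMSO vs tamoxifen 100 uM. AC50 by Hill equation.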
# Peg3 imprint – induces erasure of genomic imprints in mouse ES cells; mouse ES Peg3-LacZ reporter, beta-gal luminescence, 40 h; Potency, µM (titrated, usually from 60.7 µM), for inactives: at the top dose activity change, positive = activation, actives largely listed as activators; 110,000 compounds, 0.02% hits; AID 1948
#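 Each well holds 300 Peg3LacZ-Neo (maternal) female ES cells incubated 40 h at 37C, 5% CO2. LacZ is measured by BetaGlo luminescence, with AC50 and maximum efficacy derived from dose-response curves.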
# p53ts 39C tox – cytotoxicity in p53ts cells at nonpermissive temperature. H1299-p53A138V viability at 39C, ATP luminescence, 24 h. Potency, µM (highest dose often 46.1 µM), for the others: top-dose activity change, negative = cell killing, hits mostly cytotoxic. 130,000 compounds, 1.5% hits. AID 902; further: on the % scale 0 is the no-effect control and ±100 the full control effect; nearly all actives have a fitted effect of over 55% in size
# IkB signaling – inhibitors of IkB signaling in ABC-DLBCL cells; ABC-DLBCL IkBa-CBG/CBR dual luciferase ratio, 4 h; response scale: scaled: untreated 0%, proteasome inhibitor 100%; 110,000 compounds, 0.04% hits; Potency, µM (highest dose often 57.1 µM), for the others: at the top dose IkBa stabilization activation; active means well fitted curve in the direction sought with a large enough effect in the signal ratio, not every such curve was filed as active; inconclusive means small, poorly fitted or top-dose-only effect, or a change in a side signal; the % refers to the signal ratio;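 further: the direction sought is a rising ratio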
#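 Curves were fitted separately to fusion (green), unfused (red) and ratio luminescence, then classed by r2, magnitude and activity. Cells: OCI-Ly3, 4 h compound plus doxycycline at 37C; 10 uM MG-132 defined full response.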
# An asterisk follows results filed as active; ? = inconclusive; · = not tested or not shown; [ ] = remark or other dose. Unless noted, the call rests on the fitted dose curve; in most records, active means well fitted curve in the direction sought with a large enough effect; inconclusive means small, poorly fitted or top-dose-only effect, or another doubt; inactive means no such curve, though single readings can be large; an effect the other way counts as inactive or inconclusive. Potency means the concentration at half of the fitted maximal effect.
SMILES,p53ts 32C kill,Peg3 imprint,p53ts 39C tox,IkB signaling
CCc1nnc(NC(=O)c2c(OC)cccc2OC)s1,6%,-2%,4%,1%
CC(C)(C)OC(=O)N1CCC(c2c(C(=O)NC3CCN(Cc4ccccc4)CC3)cnn2-c2ccc(F)cc2F)CC1,6%,5%[10.9 µM],22%,?
CCC(=O)N1CCc2cc(S(=O)(=O)NCCC(=O)Nc3ccc(OC)c(OC)c3)ccc21,-1%,1%[10.9 µM],16%,-2%
COc1ccc(C(=O)c2ccccc2O)c(O)c1,12%,-14%,-3%,0%[25.6 µM]
O=C(COc1ccc(Cl)cc1Cl)NC(=O)N1CCCCC1,13µM*,-5%,?,2%
COc1ccc(NC(=O)CCc2nc3cccnc3n2-c2ccccc2)cc1Cl,-3%,-12%[10.9 µM],-8%,?
Cc1ccc(-n2nc(-c3ccc(N)cc3)cc2N)cc1,-6%,0%,-14%,2%
Cc1cccc(NC(=O)Nc2ccc(F)cc2)n1,-25%,-17%[10.9 µM],-27%,7%
CCc1ccccc1NC(=O)Cn1nnc(C(=O)Nc2ccc(OC)c(OC)c2)c1N,3%,-6%[10.9 µM],6%,?
O=C(NCc1cccnc1)C1CCN(Cc2cc3ccccc3n2Cc2ccccc2)CC1,11%,-13%[10.9 µM],4%,0%
O=C(c1cccs1)c1ccc(-c2cccs2)s1,7.9µM*,-84%,10µM*,?
COc1ccc(CC(=O)Nc2cccc(-c3nnc(-c4ccc(C)cc4)o3)c2)cc1OC,?,-17%,-9%,?
O=C(CCCc1ccccc1)c1ccc2c(c1)OCCO2,7.9µM*,·,11µM*,·
Cc1cccc(C)c1NC(=O)c1cc2sccc2n1Cc1ccc(F)cc1,-17%,12%[10.9 µM],13µM*,1%
NS(=O)(=O)O,-10%[1.84 µM],-1%,4%,-2%
Clc1ccc(-c2nnc(-c3ccccc3)o2)c(Cl)c1,7.9µM*,-31%,10µM*,?
Fc1ccc(-c2nnc(-c3ccc(Cl)cc3)o2)cc1,?,-18%,?,-2%
O=C1C(SCCO)=C(SCCO)C(=O)c2ccccc21,0.63µM*,-74%,0.79µM*,?
Cn1c(SCc2nc3ccccc3c(=O)[nH]2)nnc1-c1ccco1,-2%,-15%,9%,0%
COc1ccc(OC)c(NC(=O)c2cn(CC(C)C)c(=O)c3cc(OC)c(OC)cc23)c1,8%,-4%[10.9 µM],-14%,4%
Cc1ccc(Nc2ncnc3c2nc2n3CCCC2)c(Br)c1,10µM*,·,·,·
CCCCCCCCCCCC1=C(O)C(=O)C=C(O)C1=O,13µM*,-4%,13µM*,0%
Cc1cccc(N2CCN(C(=O)C3CCN(C(=O)c4cc5sccc5n4C)CC3)CC2C)c1 (centres undefined),-11%,23%[10.9 µM],13µM*,?
O=C(Nc1ccc2nc3ccccc3nc2c1)c1ccccc1,?,·,10µM*,·
CCCSc1nnc(Cc2cc(=O)[nH]c(=O)[nH]2)n1-c1cc(C)ccc1C,-18%,10µM*,4%,0%
SMILES,p53ts 32C kill,Peg3 imprint,p53ts 39C tox,IkB signaling
CC(C)Oc1ccc(C(=O)Nc2nnc(SCC(=O)N3CCOCC3)s2)cc1,0.63µM*,·,0.5µM*,·
CNCC[C@@H](Oc1ccccc1C)c1ccccc1,-1%,-26%,-24%,1%
COCCn1c(C)cc(C(=O)COC(=O)c2c(C)nn(Cc3ccccc3)c2C)c1C,7%,10%,11%,?
Cc1cc(C)cc(OC(=O)c2cc(-c3ccc(Cl)cc3)on2)c1,1%,-11%[10.9 µM],18%,-3%
COc1ccc(C(=O)NC(=O)Nc2cc(C)ccn2)cc1,1.3µM*,-96%,1.3µM*,12%
O=C(NCCN1CCCCC1)c1ccc(Cn2c(SCc3ccc(F)cc3)nc3cccnc32)cc1,7.9µM*,-10%[10.9 µM],7.9µM*,?
CCCn1c2ccccc2c2cnn(CC(=O)Nc3cc(C)c(Cl)cc3OC)c(=O)c21,1%,·,·,·

# High-throughput results from PubChem BioAssay.
